Experimental data: article PMC7819943, “Rice protein-binding microarrays: a tool to detect cis-acting elements near promoter regions in rice”
The full ranking holds about 68,000 sequences; the median of “fluorescence intensity (a.u.)” is about 9,100, and the highest 2% start at about 16,000. The full list was thinned out, with the highest values kept by preference.

These sequences were tested against OsWRKY34 (Oryza sativa, UniProt Q0JBA9 1-250) (assay: protein-binding microarray (RPBM); PBS, 2% BSA, 51.3 ng/ul salmon testes DNA, 50 uM zinc acetate, 200 nM TF, 25 C, 1 h; high values mean tight binding). Conditions: protein: recombinant; tags: N-terminal polyhistidine and DsRed monomer fusion (pET32a); label: CyDye5-dUTP incorporated in the synthesized complementary strand; 3' TTTTT single-stranded linker to array surface; dsDNA, one strand shown.
Method in brief: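 In PBS with 2% BSA, salmon testes DNA and 50 µM zinc acetate, 200 nM protein was incubated on a custom Agilent array at 25 °C for 1 h and then washed off. The array had been made double-stranded by primer extension with Cy5-dUTP and blocked with 2% BSA. The proteins were transcription factors fused N-terminally to polyhistidine and DsRed, expressed in E. coli BL21-CodonPlus and purified on Ni–NTA. The binding signal is per-feature fluorescence intensity (arbitrary units) from an Axon 4000B scanner.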

OsWRKY34, sequence (Q0JBA9 entry or part of it): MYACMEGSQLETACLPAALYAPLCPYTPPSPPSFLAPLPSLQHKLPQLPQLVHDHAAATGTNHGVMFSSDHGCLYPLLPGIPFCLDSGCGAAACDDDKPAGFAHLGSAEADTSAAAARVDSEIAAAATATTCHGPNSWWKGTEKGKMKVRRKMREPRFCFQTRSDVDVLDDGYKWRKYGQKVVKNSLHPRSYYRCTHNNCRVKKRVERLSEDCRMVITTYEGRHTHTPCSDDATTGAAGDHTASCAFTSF

Sequence	binding signal
TTCGTTGTACTTACCATCGTTGTTTAGTTTGATTTTTTTTCGGAGTCACCTAGTGCAG	8950 fluorescence intensity (a.u.)
GCGCTGTGGTCCCGGCGCCGGCAGTGGTTGCTTCTGCGCGCGGAGTCACCTAGTGCAG	8560 fluorescence intensity (a.u.)
TGCGTTTATTTATACCGTTGTCCTCGCGTACTGTTTTATTCGGAGTCACCTAGTGCAG	19400 fluorescence intensity (a.u.)
ACCATGTAACGAGTAATCTTTTGACCTGTGCCACGTCATCCGGAGTCACCTAGTGCAG	9160 fluorescence intensity (a.u.)
CCTCACATCTTCTTCTTCATCTCCCTGTCTCTGTCTCTGTCGGAGTCACCTAGTGCAG	13500 fluorescence intensity (a.u.)
CACTCGCCACCGCCGCCCACCCGCAACTGCCGCCGACTCCCGGAGTCACCTAGTGCAG	10800 fluorescence intensity (a.u.)
GGTATAGTTTTATACTGTTTATATCCAACGTTTGACCGTTCGGAGTCACCTAGTGCAG	10200 fluorescence intensity (a.u.)
TTTCGATTGATTTTGCCTCCTGAAGCGTTGTCTAGCTTTTCGGAGTCACCTAGTGCAG	8180 fluorescence intensity (a.u.)
ACGGTGGCGTTGTGCCCTGTGATGGTGTCCGCGTTGTGTCCGGAGTCACCTAGTGCAG	8990 fluorescence intensity (a.u.)
AGCTATATTACTCACCTTCTCTCTTTAAGCCTGTCTAGTACGGAGTCACCTAGTGCAG	10300 fluorescence intensity (a.u.)
ACTTAGGAGAGATTGCCTGAGTGCCATCTTTTTTGTATCTCGGAGTCACCTAGTGCAG	8960 fluorescence intensity (a.u.)
TTATCAAATTCCGATCAAATCATTCCTCGTCGGCGTCCATCGGAGTCACCTAGTGCAG	8880 fluorescence intensity (a.u.)
GGGTTATTCTTTGCATGATATTTGACGTTTTTTCTCGCTGCGGAGTCACCTAGTGCAG	9920 fluorescence intensity (a.u.)
GCCTTCACAAAATCACAAGCGAATGATTTTACTGCCTTGCCGGAGTCACCTAGTGCAG	9190 fluorescence intensity (a.u.)
AAGCCAACCCAACCCGCACCTTCTCGCTGCTTCTACTACTCGGAGTCACCTAGTGCAG	13100 fluorescence intensity (a.u.)
ATGTATTGGTGTTATGCCTTCTGTTTATTTTATTTGCTCCCGGAGTCACCTAGTGCAG	8730 fluorescence intensity (a.u.)
ATCTGGGTTCTTTTTTTTTCTTTTTTTGCCGGGTTTTTTTCGGAGTCACCTAGTGCAG	14800 fluorescence intensity (a.u.)
TCGTGGTGGTGGTGGTGGTGGAAGTTAGGGTTTGAGGGTTCGGAGTCACCTAGTGCAG	17300 fluorescence intensity (a.u.)
TTTCATGCGTTCCAAGTTGTCATTACTCCTTTGTACTCTCCGGAGTCACCTAGTGCAG	10700 fluorescence intensity (a.u.)
TGCTAGGGTTTTCGGGAGGCGGGTCTAGGGTTGAGGCAAACGGAGTCACCTAGTGCAG	12300 fluorescence intensity (a.u.)
TGTGCCGTGACTCGATGTGCTCCTCCATCTCTTGCTGCAACGGAGTCACCTAGTGCAG	8170 fluorescence intensity (a.u.)

Sequence	binding signal
ACGCACCAACCGTCCCTCTTTCGCTCACACTCTTCCTTCCCGGAGTCACCTAGTGCAG	9700 fluorescence intensity (a.u.)
ACCTATCTTTCTCTATTTTTTATTTTTTTAGCGAAACACACGGAGTCACCTAGTGCAG	9780 fluorescence intensity (a.u.)
CGCTCCGCGATTCGTGTTGGTTCTTTTTTTTGTTTCTTGGCGGAGTCACCTAGTGCAG	8470 fluorescence intensity (a.u.)
AAGAAATCTCTTTGAAAAACTTGCATGCTAACTTGAGACGCGGAGTCACCTAGTGCAG	44900 fluorescence intensity (a.u.)
CGTCGCCGCCGCCGGCGTCTTCTCCACCTCCTCCGCGCCGCGGAGTCACCTAGTGCAG	8030 fluorescence intensity (a.u.)
AACATAACTGTCTTCTTCCATTTGTATGTCATGTTTCTGTCGGAGTCACCTAGTGCAG	10700 fluorescence intensity (a.u.)
TAGATCTCTTGCTTTGGGTGTTGTTTGCTCTAGGTGTTCTCGGAGTCACCTAGTGCAG	8250 fluorescence intensity (a.u.)
TACATCCGTTTCCGTTTCGTTCTGTTCTGTTCTGTTGTTTCGGAGTCACCTAGTGCAG	29200 fluorescence intensity (a.u.)
AAGCGCCTGGTAGCGGAGAGTGGGAAAGAGCTGGCTGGCGCGGAGTCACCTAGTGCAG	60400 fluorescence intensity (a.u.)
CACCCTTCTTCTCACCCATTGACGGATGCCCTGGAGGTTTCGGAGTCACCTAGTGCAG	10400 fluorescence intensity (a.u.)
ACCGTTGACTTTTTAGCACATGATTGATCGTTCGTTTTATCGGAGTCACCTAGTGCAG	33800 fluorescence intensity (a.u.)
TCGTCGGTGGTGTGGGGAGGAGAAGATGGCCGGAGAGGAACGGAGTCACCTAGTGCAG	15000 fluorescence intensity (a.u.)
CCAATGATATGTGCCGAAGTTGTATTTATCGAGAGATATTCGGAGTCACCTAGTGCAG	9850 fluorescence intensity (a.u.)
AGAATGTTTGCTCAAAGTATGTTTTTGTCATCTGTTTTTCCGGAGTCACCTAGTGCAG	8800 fluorescence intensity (a.u.)
GTTTTAAAATGGTTGACACCGTTGACTTTTTAGCACGTGTCGGAGTCACCTAGTGCAG	30100 fluorescence intensity (a.u.)
TTCTTCTTGGTGGTGGTGGGGCCTGGAAACTATGTGACTTCGGAGTCACCTAGTGCAG	18200 fluorescence intensity (a.u.)
GGGGAGGAGGAGGAGGAGGGTAGGGATGGGGAAGAGGAGTCGGAGTCACCTAGTGCAG	8020 fluorescence intensity (a.u.)
TTCTCCGTGTTAATATCACTTACGTCAAGGACCTATTTGTCGGAGTCACCTAGTGCAG	8750 fluorescence intensity (a.u.)
ATGTTTGACTTTTTTTTAAAAAATTTATATTTTTTTAAATCGGAGTCACCTAGTGCAG	8390 fluorescence intensity (a.u.)
GTACTCCCTCCATCCCTAAATGTTTGACGCCGTTGACTTTCGGAGTCACCTAGTGCAG	16000 fluorescence intensity (a.u.)
AGCTGGCTAAATCATATTTCCAAAGTCTCTCTCGTCTCTCCGGAGTCACCTAGTGCAG	8510 fluorescence intensity (a.u.)
